In PubChem BioAssay (NCATS):
Results filed as inconclusive are left out. Active and inactive are the calls of the source. Calls come from the whole dose curve; as a rule, active = well fitted curve in the direction sought with a large enough effect; inconclusive = small, poorly fitted or top-dose-only effect, or another doubt; inactive = no such curve, though single readings can be large; an effect the other way counts as inactive or inconclusive.

How the values were obtained:
[1] = Quantitative High-Throughput drug screen in 47 multiple myeloma cell lines against the NCATS MIPE library collection: JJN3_DSMZ cell viability assay (AID 1918966; note: nearly all actives have a fitted effect of over 50% in size; note: potency is the fitted concentration of half-maximal effect)
How it was run: (§1)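 Inhibition of cell viability is measured here. Each line was plated at 500 cells per well, treated with MIPE 4.0 drugs, kept 48 hours at 37C, then assayed for ATP content by CellTiter-Glo luminescence.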

[2] = Quantitative High-Throughput drug screen in 47 multiple myeloma cell lines against the NCATS MIPE library collection: H1112_PLB cell viability assay (AID 1918967; note: nearly all actives have a fitted effect of over 30% in size; note: potency is the fitted concentration of half-maximal effect)
How it was run: as §1

[3] = Quantitative High-Throughput drug screen in 47 multiple myeloma cell lines against the NCATS MIPE library collection: KMS27_JCRB cell viability assay (AID 1918970); conditions: KMS27 myeloma cells, CellTiter-Glo ATP viability, 48 h; viability (% of DMSO): at 45.8 µM (top of the series); note: nearly all actives have a fitted effect of over 30% in size; note: potency is the fitted concentration of half-maximal effect
How it was run: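 CellTiter-Glo luminescence after 48 h drug exposure at 37 °C; 500 cells/well, 1536-well format, pin-tool compound addition; DMSO = 100%, media-only = 0% viability.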

[4] = Quantitative High-Throughput drug screen in 47 multiple myeloma cell lines against the NCATS MIPE library collection: NCIH929_DSMZ cell viability assay (AID 1918978); note: nearly all actives have a fitted effect of over 35% in size; note: potency is the fitted concentration of half-maximal effect
How it was run: (§2)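 ATP-based luminescence (CellTiter-Glo, 5 min RT incubation) quantified surviving cells following two days' treatment with MIPE 4.0 agents at 37 °C, 5% CO2.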

[5] = Quantitative High-Throughput drug screen in 47 multiple myeloma cell lines against the NCATS MIPE library collection: OCIMY1_PLB cell viability assay (AID 1918979); note: nearly all actives have a fitted effect of over 35% in size; note: potency is the fitted concentration of half-maximal effect
How it was run: as §2

[6] = Quantitative High-Throughput drug screen in 47 multiple myeloma cell lines against the NCATS MIPE library collection: MM1R_ATCC cell viability assay (AID 1918981); note: nearly all actives have a fitted effect of over 35% in size; note: potency is the fitted concentration of half-maximal effect
How it was run: as §2

[7] = Quantitative High-Throughput drug screen in 47 multiple myeloma cell lines against the NCATS MIPE library collection: L363_DSMZ cell viability assay (AID 1918984); conditions: L363 myeloma viability, CellTiter-Glo ATP luminescence, 48 h; viability (% of control): at 45.8 µM (top of the series); note: nearly all actives have a fitted effect of over 40% in size; note: potency is the fitted concentration of half-maximal effect
How it was run: as §2

[8] = Quantitative High-Throughput drug screen in 47 multiple myeloma cell lines against the NCATS MIPE library collection: KMS34_JCRB cell viability assay (AID 1918985); note: nearly all actives have a fitted effect of over 40% in size; note: potency is the fitted concentration of half-maximal effect
How it was run: as §2

[9] = Quantitative High-Throughput drug screen in 47 multiple myeloma cell lines against the NCATS MIPE library collection: KMS12BM_JCRB cell viability assay (AID 1918971); note: nearly all actives have a fitted effect of over 35% in size; note: potency is the fitted concentration of half-maximal effect
How it was run: (§3)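 Approved and investigational drugs from MIPE 4.0 were added by pin tool to 500 cells per well. After 48 hours at 37C, ATP-based CellTiter-Glo luminescence indicated remaining viability.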

[10] = Quantitative High-Throughput drug screen in 47 multiple myeloma cell lines against the NCATS MIPE library collection: KMS26_JCRB cell viability assay (AID 1918975); note: nearly all actives have a fitted effect of over 45% in size; note: potency is the fitted concentration of half-maximal effect
How it was run: as §3

[11] = Quantitative High-Throughput drug screen in 47 multiple myeloma cell lines against the NCATS MIPE library collection: MOLP8_DSMZ cell viability assay (AID 1918977); note: nearly all actives have a fitted effect of over 45% in size; note: potency is the fitted concentration of half-maximal effect
How it was run: as §2

[12] = Quantitative High-Throughput drug screen in 47 multiple myeloma cell lines against the NCATS MIPE library collection: LP1_DSMZ cell viability assay (AID 1918982); note: nearly all actives have a fitted effect of over 35% in size
How it was run: as §2

[13] = Quantitative High-Throughput drug screen in 47 multiple myeloma cell lines against the NCATS MIPE library collection: KMS28PE_JCRB cell viability assay (AID 1918983); note: nearly all actives have a fitted effect of over 35% in size; note: potency is the fitted concentration of half-maximal effect
How it was run: as §2

[14] = Quantitative High-Throughput drug screen in 47 multiple myeloma cell lines against the NCATS MIPE library collection: Karpas25_ECACC cell viability assay (AID 1918968; note: nearly all actives have a fitted effect of over 35% in size; note: potency is the fitted concentration of half-maximal effect)
How it was run: as §1

[15] = Quantitative High-Throughput drug screen in 47 multiple myeloma cell lines against the NCATS MIPE library collection: KMS12PE_JCRB cell viability assay (AID 1918972); note: nearly all actives have a fitted effect of over 30% in size; note: potency is the fitted concentration of half-maximal effect
How it was run: as §1

[16] = Quantitative High-Throughput drug screen in 47 multiple myeloma cell lines against the NCATS MIPE library collection: KMS20_JCRB cell viability assay (AID 1918973); note: nearly all actives have a fitted effect of over 45% in size; note: potency is the fitted concentration of half-maximal effect
How it was run: as §1

[17] = Quantitative High-Throughput drug screen in 47 multiple myeloma cell lines against the NCATS MIPE library collection: KMS21BM_JCRB cell viability assay (AID 1918974); conditions: ATP luminescence, 48 h; viability: at 45.8 µM (top of the series); note: potency is the fitted concentration of half-maximal effect
How it was run: as §1

[18] = Quantitative High-Throughput drug screen in 47 multiple myeloma cell lines against the NCATS MIPE library collection: MMM1_PLB cell viability assay (AID 1918976); note: nearly all actives have a fitted effect of over 35% in size; note: potency is the fitted concentration of half-maximal effect
How it was run: as §2

[19] = Quantitative High-Throughput drug screen in 47 multiple myeloma cell lines against the NCATS MIPE library collection: MM1S_ATCC cell viability assay (AID 1918980); note: nearly all actives have a fitted effect of over 45% in size; note: potency is the fitted concentration of half-maximal effect
How it was run: as §2

Measured: Potency

CO[C@H]1C=CO[C@@]2(C)Oc3c(C)c(O)c4c(O)c(c(C=NN5CCN(C)CC5)c(O)c4c3C2=O)NC(=O)C(C)=CC=C[C@H](C)[C@H](O)[C@@H](C)[C@@H](O)[C@@H](C)[C@H](OC(C)=O)[C@H]1C
active: [1] 1.19 µM | [6] 0.533 µM | [8] 2.12 µM
inactive: [2] | [3] | [4] | [5] | [7]

Nc1ccn([C@@H]2O[C@H](CO)[C@@H](O)[C@H]2O)c(=O)n1
inactive: [1] | [9] | [10] | [11] | [4] | [12] | [13] | [7]

COc1ccc(-c2ccc3ncc4c(c3c2)n(-c2ccc(N3CCNCC3)c(C(F)(F)F)c2)c(=O)n4C)cn1
active: [1] 0.0066 µM | [2] 0.0935 µM | [9] 0.332 µM | [10] 0.0083 µM | [13] 0.0066 µM

COc1ccc2c(c1)c(C1=C(c3c[nH]c4ccccc34)C(=O)NC1=O)cn2CCCN(C)C
active: [1] 20.9 µM | [14] 20.9 µM | [3] 18.7 µM | [15] 16.6 µM | [16] 14.8 µM | [17] 0.469 µM | [11] 14.8 µM | [4] 23.5 µM | [6] 23.5 µM | [7] 13.2 µM | [8] 14.8 µM
inactive: [12]

O=C(O)Cc1cccc(OCCCN(Cc2cccc(C(F)(F)F)c2Cl)CC(c2ccccc2)c2ccccc2)c1
active: [1] 5.26 µM | [9] 3.32 µM | [18] 6.62 µM | [4] 18.7 µM | [19] 20.9 µM | [13] 23.5 µM
inactive: [15] | [5]

COc1cc(C=CC(=O)O)ccc1O
inactive: [1] | [3] | [15] | [11] | [4] | [12] | [13] | [8]

Cc1ccc2c(c1)C(=O)[C@]1(O)CCN(c3ccccc3)C1=N2
inactive: [18] | [4] | [7]
active: [1] 11.8 µM | [16] 2.96 µM | [8] 1.48 µM

COc1ccc(CCC(=O)Nc2nc3ccc(Cl)cc3s2)cc1OC
active: [18] 3.72 µM
inactive: [1] | [3] | [15] | [10] | [11] | [6] | [13]

CCC(=C(CC)c1ccc(O)cc1)c1ccc(O)cc1
inactive: [16]
active: [1] 9.35 µM | [2] 18.7 µM | [9] 13.2 µM | [15] 13.2 µM | [10] 13.2 µM | [4] 16.6 µM | [19] 14.8 µM | [6] 14.8 µM | [13] 18.7 µM | [8] 23.5 µM

COc1ccc2ccc(=O)oc2c1CC=C(C)C
inactive: [16] | [4]
active: [1] 11.8 µM | [14] 20.9 µM | [3] 18.7 µM | [9] 13.2 µM | [15] 20.9 µM | [10] 10.5 µM | [18] 16.6 µM | [11] 8.33 µM | [5] 23.5 µM | [6] 13.2 µM | [7] 10.5 µM | [8] 13.2 µM

Cc1cc2c(cc1C1(c3ccc(C(=O)O)cn3)CC1)C(C)(C)CCC2(C)C
inactive: [15] | [19] | [7]
active: [1] 1.05 µM | [2] 0.118 µM | [9] 3.32 µM | [10] 14.8 µM | [5] 0.0015 µM

c1ccc(CNc2nc(N3CCOc4ccccc43)nc3c2CCCC3)cc1
inactive: [1] | [2] | [11] | [6] | [13] | [7]

COC(=O)[C@H](c1ccccc1Cl)N1CCc2sccc2C1
active: [1] 20.9 µM
inactive: [9] | [10] | [11] | [5] | [6] | [12] | [13]

CC1(C)CC(=O)c2c(C(F)(F)F)nn(-c3ccc(C(N)=O)c(NC4CCC(O)CC4)c3)c2C1 (centres undefined)
inactive: [3] | [15]
active: [1] 0.0662 µM | [10] 0.0469 µM | [18] 0.372 µM | [11] 0.0418 µM | [4] 0.105 µM | [5] 0.235 µM | [19] 0.148 µM | [6] 0.118 µM | [13] 0.118 µM | [8] 0.105 µM

Cc1cc(-c2ncc(CC(=O)Nc3ccc(-c4cnccn4)cn3)cc2C)ccn1
inactive: [5]
active: [1] 6.62 µM | [14] 10.5 µM | [9] 6.62 µM | [17] 18.7 µM | [4] 20.9 µM | [19] 18.7 µM | [13] 16.6 µM | [7] 14.8 µM

O=S(=O)(O)c1ccc2cc(N=Nc3cc(S(=O)(=O)O)c4cccnc4c3O)ccc2c1
active: [1] 18.7 µM | [9] 16.6 µM | [10] 20.9 µM | [4] 7.43 µM | [19] 13.2 µM | [6] 20.9 µM | [13] 18.7 µM
inactive: [14] | [3] | [5]

COc1ccc(-c2nc3ccc(C4=NNC(=O)CC4C)cc3[nH]2)cc1 (centres undefined)
active: [19] 23.5 µM
not listed: [2] | [3] | [4] | [14] | [16] | [18]
inactive: all other assays above
